Results filed as inconclusive are left out. A call without a number means that no potency is given here. Calls of active or inactive are those of the source. Calls follow the shape of the dose curve; as a rule, active = well fitted inhibition curve with a large enough effect; inconclusive = small, poorly fitted or top-dose-only effect; inactive = flat fitted curve, though single readings scatter.
Columns and labels:
Assay in all cases: qHTS profiling for inhibitors of Plasmodium falciparum proliferation (AID 504749); also: nearly all actives have a fitted effect of over 60% in size
Details in all cases: P. falciparum in erythrocytes, SYBR Green DNA, 72 h; series mostly up to 28.7 µM
[1] = system: DIV30
Outline: (§1)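 Infected RBCs, 0.3% parasitemia/2.5% Hct final; cpd 72 h, 37 C, 5% CO2; lysis buffer with saponin/triton/SYBR Green I, o/n RT dark; FI 485/535; norm. to artemisinin (0.29 uM) and DMSO.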

[2] = system: Dd2
Outline: as §1

[3] = system: ECU
Outline: as §1

[4] = system: FAB9
Outline: as §1

[5] = system: HB3
Outline: as §1

[6] = system: JCK
Outline: as §1

[7] = system: N140
Outline: as §1

[8] = system: P93_24
Outline: as §1

[9] = system: P94_40
Outline: as §1

[10] = system: PAD
Outline: as §1

[11] = system: PC15
Outline: as §1

[12] = system: PC26
Outline: as §1

[13] = system: PC49
Outline: as §1

[14] = system: SC27B
Outline: as §1

[15] = system: TAB109
Outline: as §1

[16] = system: TAB113
Outline: as §1

[17] = system: TAB165
Outline: as §1

[18] = system: ICS
Outline: as §1

[19] = system: DIV17
Outline: as §1

[20] = system: GB4
Outline: as §1
Potency is read from the fitted curve at half-maximal effect.

SMILES	Potency [1]	Potency [2]	Potency [3]	Potency [4]	Potency [5]	Potency [6]	Potency [7]	Potency [8]	Potency [9]	Potency [10]	Potency [11]	Potency [12]	Potency [13]	Potency [14]	Potency [15]	Potency [16]	Potency [17]	Potency [18]	Potency [19]	Potency [20]
c1ccc(C2(c3ccccc3)CC2C2=NCCN2)cc1 (stereo not drawn)	inactive	inactive	inactive	inactive	inactive	inactive	inactive	inactive	inactive	inactive	5.62 µM (active)	inactive	inactive	inactive	inactive	inactive	inactive			
NC1=NC(=O)N2CC12 (stereo not drawn)	inactive			inactive		inactive	inactive				inactive		inactive	inactive		inactive		11.2 µM (active)		
Cc1cc(O)ccc1Cl	inactive	inactive	inactive	inactive	inactive	inactive	inactive	inactive		inactive	inactive	inactive	inactive	inactive	inactive	inactive	inactive	inactive	inactive	inactive
CN[C@@H]1C[C@@H](c2ccc(Cl)c(Cl)c2)c2ccccc21		10 µM (active)		inactive		inactive										inactive		10 µM (active)	7.57 µM (active)	
CC(=O)[O][Hg][c]1ccccc1		0.126 µM (active)	10 µM (active)	3.98 µM (active)	6.31 µM (active)	3.98 µM (active)	3.55 µM (active)	5.01 µM (active)	3.55 µM (active)	6.31 µM (active)	3.55 µM (active)	6.75 µM (active)	2 µM (active)	4.47 µM (active)	4.47 µM (active)	7.08 µM (active)	4.47 µM (active)	3.55 µM (active)	4.26 µM (active)	4.26 µM (active)
COC(=O)c1cncn1C(C)c1ccccc1 (stereo not drawn)	inactive											inactive							inactive	inactive
CC[N+]1(CCOC(=O)C(O)(c2ccccc2)c2ccccc2)CCCCC1	inactive	inactive	inactive	inactive	inactive	inactive	inactive		inactive	inactive	inactive	inactive	inactive	inactive		inactive		inactive	inactive	inactive
COC(C)(C)CCCC(C)C/C=C/C(C)=C/C(=O)OC(C)C (stereo not drawn)				inactive				8.91 µM (active)						inactive	inactive					
Cc1ccc(Cl)c(O)c1	inactive	inactive	inactive	inactive	inactive	inactive	inactive	inactive	inactive	inactive	inactive	inactive	inactive	inactive	inactive	inactive	inactive	inactive	inactive	inactive
C#CC1(O)CCC2C3CCC4=CC(=O)CCC4(C)C3CCC21C (stereo not drawn)	inactive	inactive	inactive	inactive	inactive	inactive	inactive	inactive	inactive	inactive	inactive	inactive	inactive	inactive	inactive	inactive	inactive	inactive	inactive	inactive
CCCCc1ccc(C(=O)O)nc1	inactive	inactive	inactive	inactive	inactive	inactive	inactive	inactive	inactive	inactive	inactive	inactive	inactive	inactive	inactive	inactive	inactive	inactive	inactive	inactive
O=C(O)C(Cl)Cl	inactive	inactive	inactive	inactive	inactive	inactive	inactive	inactive	inactive	inactive	inactive	inactive	inactive	inactive	inactive	inactive	inactive	inactive	inactive	inactive
CCCN1CCC[C@H](c2cccc(O)c2)C1	inactive		inactive	inactive	inactive	inactive	inactive	inactive	inactive	inactive	inactive	inactive	inactive	inactive	inactive	inactive	inactive			
C[C@]12CCC(=O)C(O)=C1CC[C@@H]1[C@H]3CCC(=O)[C@@]3(C)CC[C@@H]12	inactive	inactive	inactive	inactive	inactive	inactive				inactive	inactive	inactive	inactive					inactive		inactive
CN1C2CCC1CC(OC(=O)c1cc(Cl)cc(Cl)c1)C2 (stereo not drawn)	inactive	inactive		inactive	inactive	inactive	inactive	inactive	inactive	inactive	inactive	inactive	inactive	inactive	inactive	inactive	inactive			inactive
O=C(O)COc1ccccc1	inactive	inactive	inactive	inactive	inactive	inactive	inactive	inactive	inactive	inactive	inactive	inactive	inactive	inactive	inactive	inactive	inactive	inactive	inactive	inactive
CN(C)[C@@H]1C(=O)C(C(N)=O)=C(O)[C@@]2(O)C(=O)C3=C(O)c4c(O)cccc4[C@@](C)(O)[C@H]3[C@H](O)[C@@H]12		3.55 µM (active)	inactive	inactive		inactive					inactive	inactive	inactive	inactive		inactive			inactive	
CC(=O)OCC1=C(C(=O)O)N2C(=O)[C@@H](N)[C@@H]2SC1	inactive	inactive	inactive	inactive	inactive	inactive					inactive	inactive	inactive					inactive	inactive	inactive
COC(=O)[C@@H](N)CCCN=C(N)N[N+](=O)[O-]	inactive	inactive	inactive	inactive	inactive	inactive	inactive	inactive	inactive	inactive	inactive	inactive	inactive	inactive	inactive	inactive	inactive	inactive	inactive	inactive
CC(C)NC(C)Cc1ccc(I)cc1 (stereo not drawn)			inactive	inactive	inactive	inactive	inactive	inactive	inactive	inactive	inactive		inactive	inactive	inactive	inactive	inactive	inactive		
NC(=O)CN1CC(O)CC1=O (stereo not drawn)	inactive	inactive	inactive	inactive	inactive	inactive	inactive	inactive	inactive	inactive	inactive	inactive	inactive	inactive	inactive	inactive	inactive	inactive	inactive	inactive
CCCCCCCCCC(CC)c1ccc(S(=O)(=O)O)cc1 (stereo not drawn)	inactive	inactive	inactive	inactive	inactive	inactive	inactive	inactive	inactive	inactive	inactive	inactive	inactive	inactive	inactive	inactive	inactive	inactive	inactive	inactive
CCCCCCCCCCCCCCCC[N+](C)(C)C			8.91 µM (active)										inactive	12.6 µM (active)		8.91 µM (active)		7.08 µM (active)	8.49 µM (active)	4.78 µM (active)
C1CCC(NC2CCCCC2)CC1	inactive	inactive	inactive	inactive	inactive	inactive	inactive	inactive	inactive	inactive	inactive	inactive	inactive	inactive	inactive	inactive	inactive	inactive	inactive	inactive
C=CCN1CC[C@]23CCCCC2[C@H]1Cc1ccc(O)cc13 (stereo partly drawn)	inactive	11.2 µM (active)	inactive	inactive	inactive	inactive	inactive	inactive	inactive	inactive		inactive	inactive	inactive	inactive	inactive	inactive	inactive	inactive	
O=[N+]([O-])c1ccc([As](=O)(O)O)cc1	8.49 µM (active)	3.98 µM (active)	3.55 µM (active)		12.6 µM (active)		4.47 µM (active)	5.01 µM (active)	7.08 µM (active)	7.94 µM (active)		13.5 µM (active)		4.47 µM (active)	6.31 µM (active)	7.08 µM (active)	5.01 µM (active)	8.91 µM (active)	12 µM (active)	8.49 µM (active)
